uPA generation – qHTS for Inhibitors of Cell Surface uPA Generation. 330,000 compounds, 0.31% hits. Potency, µM (series often up to 38.3 µM), without a hit: at the highest dose activity change, negative = inhibition, hits mostly inhibitors. AID 540303, 2011. cell surface uPA generation assay, qHTS; active = well fitted inhibition curve with a large enough effect; inconclusive = small, poorly fitted or top-dose-only effect; inactive = no such curve, though single readings can be large or run the other way; tested in mouse RAW 264.7 cells; also: potency is read from the fitted curve at half-maximal effect; % is scaled to controls: 0 for no effect and ±100 for the full control effect; nearly all actives have a fitted effect of over 55% in size
TRPV1 ag – HTS Assay for Compounds that Act as Agonists of the Vanilloid Receptor 1; Transient receptor potential cation channel subfamily V member 1 (Homo sapiens), Q8NER1; TRPV1-expressing cells, Fluo-8 calcium influx, agonist mode; activation, % at 8.33 µM; 320,000 compounds, 0.19% hits; in the data active = activation above about 80%; inconclusive = between about 30% and that limit; also: 0% is about no effect
Target sequence (Q8NER1 whole entry, looked up): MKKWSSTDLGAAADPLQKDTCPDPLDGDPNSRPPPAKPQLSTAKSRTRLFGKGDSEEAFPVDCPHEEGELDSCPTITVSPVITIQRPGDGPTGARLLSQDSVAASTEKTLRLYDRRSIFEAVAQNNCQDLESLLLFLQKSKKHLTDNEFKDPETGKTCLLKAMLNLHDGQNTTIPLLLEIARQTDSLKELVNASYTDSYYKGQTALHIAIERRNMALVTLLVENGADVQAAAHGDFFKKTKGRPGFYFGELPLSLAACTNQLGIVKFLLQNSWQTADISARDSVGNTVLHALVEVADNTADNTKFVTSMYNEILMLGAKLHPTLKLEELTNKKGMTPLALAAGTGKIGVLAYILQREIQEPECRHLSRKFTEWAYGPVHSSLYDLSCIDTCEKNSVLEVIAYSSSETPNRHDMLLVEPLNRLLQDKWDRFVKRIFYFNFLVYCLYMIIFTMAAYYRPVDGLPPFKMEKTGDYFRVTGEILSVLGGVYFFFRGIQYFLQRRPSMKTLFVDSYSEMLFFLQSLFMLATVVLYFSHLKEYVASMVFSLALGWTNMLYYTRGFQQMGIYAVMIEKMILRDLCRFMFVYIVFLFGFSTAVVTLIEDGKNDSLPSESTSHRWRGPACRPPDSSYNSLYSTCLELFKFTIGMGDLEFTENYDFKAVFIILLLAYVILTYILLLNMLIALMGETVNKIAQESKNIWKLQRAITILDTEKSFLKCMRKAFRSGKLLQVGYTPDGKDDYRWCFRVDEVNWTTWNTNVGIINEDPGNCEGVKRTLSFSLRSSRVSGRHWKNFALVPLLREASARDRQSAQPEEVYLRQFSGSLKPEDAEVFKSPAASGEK
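Cells expressing TRPV1 were dye-loaded with Fluo-8 and read kinetically: 10 s baseline, 3 min after compound (agonist portion), then 2 min after EC20 capsaicin (allosteric enhancer portion). Calcium-bound dye fluorescence at 480/520 nm.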
RORg inh – qHTS for inhibitors of ROR gamma transcriptional activity | 310,000 compounds, 5.4% hits | Potency, µM (series often up to 53.6 µM), without a hit: at the highest dose activity change, negative = inhibition, usual class: inhibitors | Drosophila S2 Gal4-RORgamma UAS-luciferase reporter, 20 h; also: potency is read from the fitted curve at half-maximal effect; % is scaled to controls: 0 for no effect and ±100 for the full control effect; nearly all actives have a fitted effect of over 60% in size
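In this cell-based reporter format, copper sulfate (700 uM final) drives Gal4–ROR gamma fusion expression from a metallothionein promoter in Drosophila Schneider cells; compounds preincubated 1 hr, reporter read after 20 hr at ambient temperature.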
TRPV1 PAM – HTS Assay for Compounds that Act as Potentiators of the Vanilloid Receptor 1. Transient receptor potential cation channel subfamily V member 1 (Homo sapiens), Q8NER1. TRPV1-expressing cells, Fluo-8 calcium influx, capsaicin EC20 potentiation. 320,000 compounds, 0.02% hits. potentiation, % at 8.33 µM. AID 540277, 2011; in the data active = potentiation above about 80%; inconclusive = between about 30% and that limit; also: 0% is about no effect
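Fluo-8 calcium influx in TRPV1-expressing cells, kinetic read (ex 480/em 520 nm). Compound added and read 3 min for agonist activity, followed by capsaicin at EC20 final and 2 min further read for enhancement.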
Gal4-VP16 FLuc – VP16 counterscreen qHTS for inhibitors of ROR gamma transcriptional activity. Drosophila S2 Gal4-VP16 UAS-luciferase, luminescence, 20 h. Potency, µM (series often up to 53.6 µM), without a hit: at the highest dose activity, negative = inhibition, actives largely listed as inhibitors. 310,000 compounds, 3.5% hits. AID 2546, 2010;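 also: Gal4-VP16 expression switched on by copper sulfate through the metallothionein promoter; potency is read from the fitted curve at half-maximal effect; % is scaled to controls: 0 for no effect and ±100 for the full control effect; nearly all actives have a fitted effect of over 50% in size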
* hit, by the source's call; u = inconclusive; x = not tested or not shown; [ ] = dose if it differs, or a comment. Only some compounds are listed: those with a hit (about 5.8% of all), similar ones and a draw of the others. Unless noted, calls follow the shape of the dose curve; as a rule, active = well fitted curve in the direction sought with a large enough effect; inconclusive = small, poorly fitted or top-dose-only effect, or another doubt; inactive = no such curve, though single readings can be large; an effect the other way counts as inactive or inconclusive.

SMILES	uPA generation	TRPV1 ag	RORg inh	TRPV1 PAM	Gal4-VP16 FLuc
COc1ccc(-c2cn[nH]c2-c2ccc(OCc3ccccc3)cc2O)cc1	4%	1	6.3µM*	-7	u
CCOc1ccc(OCCC(=O)OCC(=O)NC(C)c2ccccc2)cc1 (stereo unspecified)	-2%	5	x	-4	x
O=C(CCc1nc2ccccc2c(=O)[nH]1)NCCN1C(=O)S/C(=C\c2ccc(Cl)cc2Cl)C1=O	-5%	-4	x	5	x
Cc1ccccc1NS(=O)(=O)c1ccc2[nH]cc(C(=O)NCCc3ccccc3)c(=O)c2c1	x	0	x	16	x
CCOCc1c(C(=O)OCC(=O)Nc2ccc(C)c(S(=O)(=O)N(C)C)c2)oc2ccccc12	3%	3	u	26	u
O=C(CSc1nnnn1-c1cccc(Cl)c1)Nc1ccc2c(c1)CCC2	x	-2	u	-5	8.9µM*
OC(c1ccccc1)c1nccc2ccccc12 (stereo unspecified)	5%	3	13µM*	15	-11%
Cc1cc(C)c(C#N)c(SCc2nnc(-c3ccccc3)o2)n1	-7%	14	u	-2	u
Cc1ccc(Sc2ncccc2C(=O)NCc2cc([N+](=O)[O-])ccc2O)c(C)c1	-5%	u	5µM*	-3	7.1µM*
O=C(N/N=C/c1cccc([N+](=O)[O-])c1O)C(O)(c1ccccc1)c1ccccc1	u	-1	0.71µM*	3	1.3µM*
CCOC(=O)C1CCCN(C(=S)Nc2cc(C)cc(C)c2)C1 (stereo unspecified)	-3%	0	11µM*	-8	u
COC(=O)C1CSC(C(=O)OC)N1C(=O)Nc1ccc(Cl)cc1 (stereo unspecified)	0%	-1	3%	4	-1%
Cc1cccc(NC(=S)NCc2cccs2)c1C	1%	4	3.5µM*	-4	10µM*
c1ccc(-c2ccccc2OCc2nnc3n2CCC3)cc1	12%	-1	-1%	-2	16%
CCc1ccc(C(=O)COC(=O)c2cc([N+](=O)[O-])ccc2N2CCOCC2)cc1	-11%	4	x	0	x
Cc1ccc(-c2nn(-c3ccccc3)cc2CNCc2ccccc2)cc1	1%	21	u	-2	14µM*
CC(C)=N/N=C1\NC(=O)C(C)S1 (stereo unspecified)	4%	2	11µM*	-3	u
COc1ccc(NC(=S)Nc2ccc(C)c(S(=O)(=O)N3CCCCC3)c2)cc1	x	1	u	5	u
N#Cc1ncc(Cc2ccccc2)nc1C#N	u	1	19%[1.91 µM]	-2	14µM*
CC1CC2=C(NC(=S)NC2c2ccc(F)cc2)/C(=C/c2ccc(F)cc2)C1 (stereo unspecified)	x	0	1.6µM*	-4	7.1µM*
O=C(NC(=S)Nc1cccc(Cl)c1N1CCOCC1)c1cccs1	-2%	u	3.2µM*	12	18µM*
O=C(COC(=O)COc1ccccc1)NCCC1=CCCCC1	2%	26	x	11	x
CN(c1ccccc1)S(=O)(=O)c1cccc(C(=O)Nc2ncn[nH]2)c1	-4%	-3	8.9µM*	15	u
CC12C=C(/C=C/CCc3ccco3)C(C)(C1)C(CCc1ccco1)CC2=O (stereo unspecified)	x	x	8%[10 µM]	x	-4%[10 µM]
Cn1c(=O)n(C)c2cc(NC(=O)CCl)ccc21	-10%	0	11µM*	4	u
SMILES	uPA generation	TRPV1 ag	RORg inh	TRPV1 PAM	Gal4-VP16 FLuc
COc1ccccc1CNC(=O)c1cccc(-c2ccccc2OC)n1	x	x	u	x	7%
O=C(NC(=S)Nc1ccc(C(F)(F)F)cc1)c1csnn1	1%	22	7.9µM*	-9	u
CCOC(=O)N1CCN(C(=O)c2ccc3c(=O)n(Cc4ccc(Cl)cc4)c(=S)[nH]c3c2)CC1	-1%	-1	5.6µM*	20	u
C=CCN=C1NN=C(c2ccc3c(c2)OCCO3)CS1	-12%	4	4.5µM*	0	5.6µM*
O=C(NC(=S)Nc1ccc(Br)c(Cl)c1)C1CC1	-2%	7	4.5µM*	-9	7.9µM*
COc1ccc(C)cc1NC(=O)CN1C(=O)COc2ccc(S(=O)(=O)N3CCCCC3)cc21	-4%	u	-31%	-1	-5%
CC1(C)CC2=C(CO1)C(=S)NC(c1ccccc1)N2CC1CCCO1 (stereo unspecified)	-1%	4	16µM*	-6	u
Cc1ccc(NC2=C/C(=N/S(=O)(=O)c3cccs3)c3ccccc3C2=O)cc1	-13%	u	10µM*	10	6.3µM*
COc1ccc(-n2c(-c3cccc(OC)c3)nc(=S)c3c2CCCC3)cc1	-14%	0	10µM*	10	u
COc1ccc(-c2noc(-c3ccc(Cl)cc3[N+](=O)[O-])n2)cc1OC	-6%	0	33%	2	-2%
COc1cccc(NC(=S)N(Cc2ccco2)C(C)c2ccco2)c1 (stereo unspecified)	1%	-1	u	3	18µM*
O=C(NC(=S)Nc1nc(-c2ccccc2)cs1)c1cccs1	3%	11	-1%	-6	-9%
CCN1CCN(c2ccc(S(=O)(=O)N3CCOCC3)cc2NC(=O)C2CCC(C(C)(C)C)CC2)CC1 (stereo unspecified)	4.5µM*	x	x	x	x
CC(C)(CNC(=O)C1CCCN1C(=O)c1cccs1)N1CCOCC1 (stereo unspecified)	-1%	0	-1%	4	6%
Cc1cc(C)c(NC(=O)Nc2ccc3c(c2)OCO3)c(C)c1	3%	-13	32%	20	-16%
O=[N+]([O-])c1ccc(CSc2ccccn2)cc1	1%	-1	30%	2	3%
O=C(CN1CCOCC1)Nc1nc(-c2ccccc2)cs1	2%	85*	8%	-13	20%
O=C(O)CSCC(=O)N1CCN(Cc2ccc3c(c2)OCO3)CC1	5%	-4	-2%	13	3%
Cc1cccc(NC(=S)N2CCC(c3nc4ccccc4o3)CC2)c1	-1%	12	7.1µM*	0	8%[10 µM]
Cc1cc(C)nc(N/N=C/c2ccccc2OCc2ccccc2)n1	5%	22	8.9µM*	-25	u
O=C(NNc1cccc(Cl)n1)c1c(Cl)cccc1Cl	-4%	10	-17%	-5	-6%
C/C(=N\NC(=O)c1ccc(-c2ccccc2)cc1)c1cccc(N)c1	1%	3	13µM*	-16	-16%
CCOc1ccccc1C1CC(=O)Nc2cc(C)c(C)cc21 (stereo unspecified)	7.1µM*	u	-8%	-16	-5%
O=C(NCCc1ccccc1)c1ccc2nc(N3CCOCC3)sc2c1	-1%	23	24%	-22	u

High-throughput results as filed in PubChem BioAssay.
